Test results as given in the antibiotic and cytotoxicity screens of Wong et al. (2023).
Among all 39,000 compounds or so, about 3,300 (8.5%) were called active. The sample as a whole holds a higher share of actives than the screen did.

Tested on: HepG2
Experiment: cytotoxicity call (relative viability < 0.9)
Conditions: 10 µM

| SMILES | cytotoxicity call |
| --- | --- |
| COc1c(C[C@@H](C)O)c2c3c(C[C@@H](C)O)c(OC)c(=O)c4c(O)cc5c(c6c(cc(O)c(c1=O)c62)OCO5)c43 | active |
| N[C@@H](CO)Cc1ccccc1 | inactive |
| O=C1C=C2C(=CCO[C@@H]2O)O1 | inactive |
| CCN1C[C@]2(COC)CC[C@@H](OC)[C@@]34[C@@H]2[C@@H](OC)[C@@H]([C@@H]13)[C@]1(OC(C)=O)C[C@@H](OC)[C@@]2(O)C[C@H]4[C@@H]1[C@H]2OC(=O)c1ccc(OC)cc1 | inactive |
| CN(CC[C@H](N)CC(=O)N[C@H]1C=C[C@@H](n2ccc(N)nc2=O)O[C@@H]1C(=O)O)C(=N)N | inactive |
| COc1cc(C2c3cc4c(cc3C(O)C3COC(=O)C23)OCO4)cc(OC)c1OC (configuration not stated) | active |
| Cl.NNCc1ccccc1 | inactive |
| CC(=O)[O][Hg][c]1ccccc1 | active |
| CCC(=O)CCCCC[C@@H]1NC(=O)[C@H]2CCCCN2C(=O)[C@H]([C@@H](C)CC)NC(=O)[C@H](Cc2cn(OC)c3ccccc23)NC1=O | active |
| O=C(NC[C@H]1CCC2(CCNCC2)O1)C1CC1 | inactive |
| CCOC(=O)c1c(CN2CCN(Cc3ccccc3)CC2)n(Cc2ccccc2)c2cc(Br)c(O)cc12 | inactive |
| O=C(O)C[C@H]1CC[C@@H]2NC[C@H](O)COC[C@H]2O1 | inactive |
| Nc1ccc(-c2ccccc2)cc1 | inactive |
| C=C1[C@H]2CC[C@H]3[C@]4(C)C[C@H](O[C@H]5O[C@@H](CO)[C@@H](OS(=O)(=O)O)[C@H](OS(=O)(=O)O)[C@H]5OC(=O)CC(C)C)C[C@@H](C(=O)O)[C@H]4CC[C@]3(C2)[C@H]1O | inactive |
| [NH2][Pt]1([NH2])[O]C(=O)C2(CCC2)C(=O)[O]1 | inactive |
| CNC(C)C(O)c1ccccc1.Cl (configuration not stated) | inactive |
| COc1ccc(N=[N+]=[N-])cc1 | inactive |
| O=C(O)C=CC(=O)O.c1ccc2nc(N3CCNCC3)ccc2c1 | active |
| C[C@H]1CN([C@@H](C)CO)C(=O)c2c(c3ccccc3n2C)-c2ccccc2CO[C@H]1CN(C)C(=O)Oc1ccccc1 | inactive |
| Oc1ccccc1N1CCNCC1 | inactive |
| C[C@@H](N)Cc1c[nH]c2ccc(OCc3cccs3)cc12 | inactive |
| COc1ccc(N(C(=O)Oc2c(C)cccc2C)c2ccnc(Nc3ccc(N4CCN(C)CC4)cc3)n2)c(OC)c1 | inactive |
| CCN(CC)C(=O)C1=NO[C@]2(CCNC2)C1 | inactive |
| C1COC2(CN1)CNC2 | inactive |
| CN1CCN(c2nc(=O)c3c([nH]2)CCCC3)CC1 | inactive |
| NC(Cc1ccccc1)Cc1ccccc1 | inactive |

| SMILES | cytotoxicity call |
| --- | --- |
| O=S(=O)(O)O.Oc1cccc2cccnc12 | active |
| COC(=O)[C@@]1(Cc2ccccc2CN=[N+]=[N-])N=C(c2ccc(OCCCO)cc2)O[C@H]1c1ccccc1N=[N+]=[N-] | inactive |
| CC1(C)C(=O)C=CC2(C)C1=C(O)C(=O)C1(C)C2CCC2(C)C(c3ccoc3)CC3OC321 (configuration not stated) | active |
| OCCN(CCO)CCO | inactive |
| CN1C2CCC1CC(OC(=O)C(CO)c1ccccc1)C2.O=S(=O)(O)O (configuration not stated) | inactive |
| CC(C)=CCCC1(C)C=Cc2c(O)c3c(c(CC=C(C)C)c2O1)OC12C(=CC4CC1C(C)(C)OC2(CC=C(C)C(=O)O)C4O)C3=O (configuration not stated) | inactive |
| N#[N+]CC(=O)OC[C@H](N)C(=O)O | inactive |
| NCCc1ccc(C(=O)c2ccccc2)cc1 | inactive |
| Oc1cc2c(cc1O)CNCC2 | inactive |
| NCCO.NCCO.O[AsH]O[AsH]O (configuration not stated) | active |
| O=C1[O][SbH]23[O]C(=O)[C@H]([O]2)[C@H]2[O][SbH]4([O]C(=O)[C@H]([O]4)[C@H]1[O]3)[O]C2=O | active |
| C[C@@H]1O[C@@H](O[C@@H]2C[C@@H](O)[C@]3(CO)[C@H]4[C@H](O)C[C@]5(C)[C@@H](C6=CC(=O)OC6)CC[C@]5(O)[C@@H]4CC[C@]3(O)C2)[C@H](O)[C@H](O)[C@H]1O | active |
| CN(C)C(=O)C(CCN1CCC(O)(c2ccc(Cl)cc2)CC1)(c1ccccc1)c1ccccc1.Cl | active |
| CC(=O)OC1C(=O)C2(C)C(O)CC3OCC3(OC(C)=O)C2C(OC(=O)c2ccccc2)C2(O)CC(O)C(C)=C1C2(C)C (configuration not stated) | active |
| [N-]=[N+]=NCC(=O)Nc1ccon1 | inactive |
| O=C1NC(=S)NC(=O)C1c1ccccc1 | inactive |
| CN1CC2(CNC2)OCCS1(=O)=O | inactive |
| C[C@@H]1CN([C@@H](C)CO)C(=O)CCCn2nncc2CO[C@@H]1CN(C)C(=O)Oc1ccc2ccccc2c1 | inactive |
| C[C@@H]1[C@H](O)[C@@H](C)/C=C\C=C/CC\C=C/C=C\C=C/C=C\[C@H](O[C@@H]2O[C@H](C)[C@@H](O)[C@H](N)[C@@H]2O)C[C@@H]2O[C@](O)(C[C@@H](O)[C@H](O)CC[C@@H](O)C[C@@H](O)C[C@@H](O)CC(=O)O[C@H]1C)C[C@H](O)[C@H]2C(=O)O | inactive |
| Cc1cccnc1N1CCNCC1 | inactive |
| Cc1cc(O)ccc1Cl | active |
| Cl.NCC(CC(=O)O)c1ccc(Cl)cc1 (racemic) | inactive |
| CCn1nc(-c2cccnc2)nc2c(=O)n(C)c(=O)nc1-2 | active |
| CC12CCC3c4ccc(OC(=O)N(CCCl)CCCl)cc4CCC3C1CCC2O (configuration not stated) | active |
| CC[C@@H](CN)c1ccccc1 | inactive |
| NC(=O)c1cn([C@H]2O[C@@H](CO)[C@H](O)[C@@H]2O)c2ncnc(N)c12 | active |

| SMILES | cytotoxicity call |
| --- | --- |
| Cc1o[nH]c(=O)c1C[C@H](N)C(=O)O | inactive |
| O=C(NC(=O)c1c(F)cccc1F)Nc1cc(Cl)c(OC(F)(F)[C@@H](F)C(F)(F)F)cc1Cl | inactive |
| CN1C(=O)[C@]23CC4=CC=C[C@H](O)[C@H]4N2C(=O)[C@@]1(CO)SS3 | active |
| CCC(CO)NC(=O)C1C=C2c3cccc4c3c(cn4C)CC2N(C)C1.O=C(O)C=CC(=O)O (configuration not stated) | inactive |
| C[C@H]1CN([C@@H](C)CO)C(=O)CCCn2nncc2CO[C@@H]1CN(C)C(=O)Oc1ccc2ccccc2c1 | inactive |
| O=C1CCCC2C3CCCN4CCCC(CN12)C34 (configuration not stated) | inactive |
| Br.CN1C2CC(OC(=O)C(CO)c3ccccc3)CC1C1OC12 (configuration not stated) | inactive |
| COC(=O)[C@@H]1C(=O)NC[C@H]1C(C)C | inactive |
| CC(C)NC(=O)C1=NO[C@]2(CCNC2)C1 | inactive |
| C[C@H]1O[C@H](C[N+](C)(C)C)C[C@@H]1O | inactive |
| CSC1=NN1c1cc(C)nc(N)n1 | inactive |
| CN(C)[C@@H]1C(=O)[C@@H](C(N)=O)C(=O)[C@@]2(O)C(=O)[C@H]3C(=O)c4c(O)ccc(Cl)c4[C@@](C)(O)[C@H]3C[C@@H]12 | inactive |
| N=C(N)N/N=C/c1ccc2c(c1)OCO2 | inactive |
| CN1CCc2cc3c(cc2C1C1OC(=O)c2c1ccc1c2OCO1)OCO3 (configuration not stated) | inactive |
| NCCc1[nH]nc2c1CCCC2 | inactive |
| O=C(O)[C@H]1C[C@H]2CCCCN2C1 | inactive |
| CC(=O)O[C@H]1C[C@@H](OC(C)=O)C(C)(C)[C@@H]2C[C@@H](OC(C)=O)[C@]3(C)[C@H](CC[C@@]4(C)[C@H](c5ccoc5)C[C@H]5O[C@@]534)[C@@]12C | inactive |
| COC(N)=O | inactive |
| COc1cccc(C2(N)CCCC2)c1 | inactive |
| Oc1ccc(Cl)cc1Cc1cc(Cl)ccc1O | active |
| C=CCc1ccc2c(c1)OCO2 | active |
| Cc1cnc[nH]1 | inactive |
| C[N+]1(C)C2CCC1CC(OC(=O)C(CO)c1ccccc1)C2.O=[N+]([O-])[O-] (configuration not stated) | inactive |
| N[C@H]1CCN(c2cccnc2)C1 | inactive |
| CC(=O)N[C@H]1C(=O)NC(=S)N(c2ccccc2)C1=O | inactive |
| Cc1ccc(OC(=O)N(C)C[C@H]2OCc3ccccc3-c3c(n(C)c4ccccc34)C(=O)N([C@H](C)CO)C[C@@H]2C)cc1 | active |

| SMILES | cytotoxicity call |
| --- | --- |
| O=C(c1ccco1)N1[C@@H]2CC[C@H]1CNC2 | inactive |
| CC[C@@H](C)C(=O)O[C@H]1[C@H](O)[C@H]2[C@@H](CN3C[C@@H](C)CC[C@@H]3[C@@]2(C)O)[C@H]2C[C@]34O[C@]5(O)[C@@H](OC(=O)[C@@](C)(O)[C@@H](C)O)CC[C@@]3(C)[C@@H]5[C@@H](OC(C)=O)[C@@H](OC(C)=O)[C@@H]4[C@@]21O | active |
| CC12CCC(=O)C=C1C=CC1C2CCC2(C)C1CCC2(O)CCC(=O)[O-].[K+] (configuration not stated) | inactive |
| O=C1NC2(CCNCC2)C[C@@H]1c1ccncc1 | inactive |
| COc1cccc(C=O)c1OC | inactive |
| N#Cc1nn(-c2c(Cl)cc(C(F)(F)F)cc2Cl)c(N)c1S(=O)C(F)(F)F (configuration not stated) | active |
| NCCc1c[nH]c2ccccc12 | inactive |
| CC12CCC(O)CC1CCC1C2CC(O)C2(C)C(C3=CC(=O)OC3)CCC12O (configuration not stated) | active |
| Cc1ccc(C[C@H]2CCCN2)cc1C | inactive |
| CNc1ccccc1C(=O)O | inactive |
| C[C@H]1CN([C@@H](C)CO)C(=O)CCCn2cc(nn2)CO[C@H]1CN(C)C(=O)Oc1cccc2ccccc12 | inactive |
| CC(N)C(O)c1ccc(O)c(O)c1 (configuration not stated) | inactive |
| CC(C)=CCC[C@]1(C)C=Cc2c(O)c3c(c(CC=C(C)C)c2O1)O[C@]12[C@H](C[C@@H]4C[C@H]1C(C)(C)O[C@]2(C/C=C(/C)C(=O)O)[C@@H]4O)C3=O | inactive |
| Cn1cc(N2C[C@@H]3CNC[C@@H]3C2=O)cn1 | inactive |
| OCC(O)C1OC2OC(C(Cl)(Cl)Cl)OC2C1O (configuration not stated) | inactive |
| O=C(c1ccno1)N1C[C@@H]2CCN[C@@H]2C1 | inactive |
| COc1cc2c(cc1OC)C1C(=O)c3ccc4c(c3OC1CO2)CC(C(C)C)O4 (configuration not stated) | active |
| C1CCN2C(C3N4CCCCN34)N2C1 (configuration not stated) | inactive |
| CC(=O)c1c(O)cc(C)oc1=O | inactive |
| CCN1C[C@H]2C[C@H](C(=O)NCC3CC3)[C@@H](C1)O2 | inactive |
| N#[N+]CC(=O)CC[C@H](N)C(=O)O | inactive |
| Oc1ccccc1-c1ccccc1 | inactive |
| COC12CC(COC(=O)c3cncc(Br)c3)CN(C)C1Cc1cn(C)c3cccc2c13 (configuration not stated) | active |
| Cc1ccc2nc(CCN)[nH]c2c1 | inactive |
